Records with an inconclusive call do not appear. Unmarked numbers belong to inactive results. The source made the active and inactive calls. Calls follow the shape of the dose curve; as a rule, active = well fitted curve in the direction sought with a large enough effect; inconclusive = small, poorly fitted or top-dose-only effect, or another doubt; inactive = no such curve, though single readings can be large; an effect the other way counts as inactive or inconclusive.

A short description of experiment [1]: BET inhibitor-based combinations targeting novel dependencies in MECOM-rearranged (r) AML: SET-2 cell line (AID 2202231). Also: nearly all actives have a fitted effect of over 35% in size.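 As to viability: plate controls were DMSO treated cells for no effect and wells without cells for full effect.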 Particulars: SET-2 AML cells viability, CellTiter-Glo luminescence, 48 h; viability: hits give low values, concentration not given here. The gist of the method:
(§1)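 Luminescent ATP readout (CellTiter-Glo) after 48 hr drug exposure gives viability. Curves span 11 concentrations and are normalized to DMSO and empty wells. Activity is reported as area under the curve and its Z-transform within each cell line.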

The nature of experiment [2]: BET inhibitor-based combinations targeting novel dependencies in MECOM-rearranged (r) AML: MV-4-11 cell line (AID 2202233). Also: nearly all actives have a fitted effect of over 45% in size. Summed up:
(§2)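 Luminescent ATP readout (CellTiter-Glo, 15 min at room temperature) after 48 hr drug exposure gave viability. Dose-response curves, normalized to DMSO and empty-well controls, were summarized as area under the curve and its mean-centred Z-score.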

Experiment [3] is described as follows: BET inhibitor-based combinations targeting novel dependencies in MECOM-rearranged (r) AML: HNT-34 cell line (AID 2202234). Also: nearly all actives have a fitted effect of over 35% in size. Summed up:
as §2

Experiment [4] in a line: BET inhibitor-based combinations targeting novel dependencies in MECOM-rearranged (r) AML: UCSD-AML1 cell line (AID 2202235). Also: nearly all actives have a fitted effect of over 40% in size. The gist of the method: as §2
Experiment [5] is described as follows: BET inhibitor-based combinations targeting novel dependencies in MECOM-rearranged (r) AML: AML-191 cell line (AID 2202236; also: nearly all actives have a fitted effect of over 35% in size). The gist of the method: as §1
The nature of experiment [6]: BET inhibitor-based combinations targeting novel dependencies in MECOM-rearranged (r) AML: AML-194 cell line (AID 2202237; also: nearly all actives have a fitted effect of over 40% in size). The gist of the method: as §1
Potency is read from the fitted curve at half-maximal effect.

With `Cc1ccc(F)c(NC(=O)Nc2ccc(-c3cccc4[nH]nc(N)c34)cc2)c1`, the Potency was 14.8 µM (active) in experiment [1]; 0.0074 µM (active) in experiment [2]; 26.3 µM (active) in experiment [3]; 16.6 µM (active) in experiment [4]; 16.6 µM (active) in experiment [5]; 16.6 µM (active) in experiment [6].
For `CC(=O)c1cc2c(o1)C(=O)c1ccccc1C2=O`, the Potency in experiment [1] is 2.63 µM (active); in experiment [2] it was 0.833 µM (active); in experiment [4] it was 2.95 µM (active); in experiment [5], 2.35 µM (active); in experiment [6] it was 2.35 µM (active).
For the compound `O=C(O)CCC=CCC[C@@H]1[C@H](N2CCCCC2)[C@@H](O)C[C@@H]1OCc1ccc(-c2ccccc2)cc1`, the Potency in experiment [1] is 1.18 µM (active). Also, the Potency result in experiment [2], in experiment [4], in experiment [5] and in experiment [6] was “inactive” throughout.
Consider `C=CC(=O)Nc1cccc(Oc2nc(Nc3ccc(N4CCN(C)CC4)cc3)nc3ccsc23)c1`, for which the Potency is 26.3 µM (active) in experiment [1]; 8.33 µM (active) in experiment [2]; 9.34 µM (active) in experiment [4]; 23.5 µM (active) in experiment [5]; 14.8 µM (active) in experiment [6].
Take `CN(C)Cc1cccc(N=C(c2ccccc2)c2c(O)[nH]c3cc(C(N)=O)ccc23)c1`: the viability in experiment [1] was 78%. Moreover, the Potency in experiment [2] was 0.662 µM (active). The Potency result in experiment [4] was “inactive”.
On to `CC(C)=CCC/C(C)=C/CC/C(C)=C/CSc1ccccc1C(=O)O`, for which the viability in experiment [1] is 106%. In experiment [2], the Potency is 11.8 µM (active). Moreover, the Potency result in experiment [4], in experiment [5] and in experiment [6] was “inactive” each time.
With `Cc1ccc2cc(-c3c(C)ccc(C(=O)c4c(-c5ccccc5)n(C)n(-c5ccccc5)c4=O)c3N)ccc2n1`, the viability in experiment [1] is 92.3%. Besides, the Potency entry in experiment [2], in experiment [4], in experiment [5] and in experiment [6] was “inactive” throughout.
In the case of `CN(C)C/C=C/C(=O)Nc1cc2c(Nc3ccc(F)c(Cl)c3)ncnc2cc1O[C@H]1CCOC1`, the Potency was 4.68 µM (active) in experiment [1]; 1.18 µM (active) in experiment [2]; 2.95 µM (active) in experiment [3]; 7.42 µM (active) in experiment [5]; 7.42 µM (active) in experiment [6].
As for `O=C(O)/C(S)=C/c1ccc(I)cc1`, the viability in experiment [1] is 112%. Further, the Potency entry in experiment [2], in experiment [3], in experiment [4], in experiment [5] and in experiment [6] was “inactive” each time.
With `COc1cc(O)c2c(c1)C1OC1C[C@H](O)[C@H](O)C(=O)C=CC[C@H](C)OC2=O` (stereo not given in full), the Potency in experiment [1] was 5.9 µM (active); in experiment [2] it was 0.132 µM (active); in experiment [3] it was 0.934 µM (active); in experiment [4], 1.48 µM (active); in experiment [5], 1.32 µM (active); in experiment [6], 1.48 µM (active).
Regarding `COc1ccc(/C=C\c2cc(OC)c(OC)c(OC)c2)cc1O`, the Potency was 0.0148 µM (active) in experiment [1], 0.0132 µM (active) in experiment [2], 0.0118 µM (active) in experiment [4] and 0.0132 µM (active) in experiment [5].
On to `C=C[C@H]1CN2CCC1C[C@@H]2C(O)c1ccnc2ccc(OC)cc12` (stereo not given in full), for which the viability in experiment [1] is 103%. Further, the Potency in experiment [2] was 18.6 µM (active). Also, the Potency entry in experiment [3], in experiment [4] and in experiment [6] was “inactive” each time.
On to `COCCOC(=O)N1CCN(S(=O)(=O)c2cc(F)c(Oc3ccc(Cl)cc3)c(F)c2)C(C(=O)NO)C1` (stereo not given), for which the Potency in experiment [1] is 10.5 µM (active); in experiment [2], 16.6 µM (active); in experiment [3], 5.9 µM (active); in experiment [4], 10.5 µM (active); in experiment [5] it was 8.33 µM (active); in experiment [6] it was 8.33 µM (active).
With `CCOC(=O)[C@H](CCc1ccccc1)N[C@H]1CCc2ccccc2N(CC(=O)O)C1=O`, in experiment [1], the viability was 115%. Besides, the Potency in experiment [2] was 7.42 µM (active). Also, the Potency result in experiment [3], in experiment [4], in experiment [5] and in experiment [6] was “inactive” throughout.
As to `CN1CCN(c2ccc3nc(-c4cc(C(C)(C)C)c(OCCCC(=O)NCCCN=[N+]=[N-])c(C(C)(C)C)c4)[nH]c3c2)CC1`, the Potency in experiment [1] is 10.5 µM (active); in experiment [2], 7.42 µM (active); in experiment [3], 9.34 µM (active); in experiment [5] it was 9.34 µM (active); in experiment [6] it was 8.33 µM (active).
On to `CC[C@H](C)C(=O)O[C@H]1C[C@H](O)C=C2C=C[C@H](C)[C@H](CC[C@@H](O)C[C@@H](O)CC(=O)O)[C@H]21`, for which the viability in experiment [1] is 113%. The Potency result in experiment [2], in experiment [3], in experiment [4], in experiment [5] and in experiment [6] was “inactive” in each case.
For the compound `NC(=O)c1ccc2nc(-c3ccc(C4(N)CCC4)cc3)c(-c3ccccc3)n2n1`, in experiment [1], the viability was 98.4%. The Potency in experiment [2] was 4.17 µM (active); in experiment [4], 3.72 µM (active).
For the compound `Nc1nc(OC(c2ccc(-c3cccc(F)c3)cc2)C(F)(F)F)cc(-c2ccc(C[C@@H](N)C(=O)O)cc2)n1` (stereo not given in full), in experiment [1], the viability is 100%. In addition, the Potency entry in experiment [2], in experiment [4], in experiment [5] and in experiment [6] was “inactive” in each case.
With `C[C@]12CC[C@@H]3c4ccc(O)cc4CC[C@H]3[C@@H]1C[C@@H](O)[C@@H]2O`, the viability in experiment [1] was 109%. Further, the Potency result in experiment [3], in experiment [4], in experiment [5] and in experiment [6] was “inactive” each time.
With `CCCCCCCCCCCC(CC1OC(=O)C1CCCCCC)OC(=O)C(CC(C)C)NC=O` (stereo not given), the viability in experiment [1] is 98.6%. The Potency in experiment [2] was 0.742 µM (active). The Potency entry in experiment [4] and in experiment [6] was “inactive” throughout.
As for `CC(C)(C)S(=O)(=O)c1ccc2nccc(Nc3n[nH]c4ccc(F)cc34)c2c1`, the viability in experiment [1] is 104%. Moreover, the Potency result in experiment [3] and in experiment [6] was “inactive” throughout. Also, the Potency in experiment [4] is 0.0012 µM (active); in experiment [5], 10.5 µM (active).

The values are drawn from PubChem BioAssay (NCATS).
